Several values for one entry are separate records, joined by “and”; a condition that tells them apart may be missing. Equal values may be shown once. Where a structure was tested more than once in an assay, its records may differ in their call. Activity calls are given as the source filed them. Unless noted, calls follow the shape of the dose curve; as a rule, active = well fitted curve in the direction sought with a large enough effect in the repeat runs; inconclusive = weak or mixed curves; inactive = no such curve, though single readings can be large; an effect the other way counts as inactive or inconclusive.
Assays:
[1] = qHTS assay to identify small molecule antagonists of the glucocorticoid receptor (GR) signaling pathway - cell viability counter screen (AID 720693); also: nearly all actives have a fitted effect of over 55% in size; also: potency is read from the fitted curve at half-maximal effect
[2] = qHTS assay for identifying genotoxic compounds that show differential cytotoxicity against isogenic chicken DT40 cell lines with known DNA damage response pathways - wild type cell line (AID 743012); also: nearly all actives have a fitted effect of over 60% in size; also: potency is read from the fitted curve at half-maximal effect
In short: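 Using parental DT40 (300 cells/well), compounds delivered in DMSO incubate 40 h at 37 C/5% CO2. CellTiter-Glo reagent then stands 30 min at room temperature, and luminescence gives cell viability.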

[3] = qHTS assay for identifying genotoxic compounds that show differential cytotoxicity against isogenic chicken DT40 cell lines with known DNA damage response pathways - Rev3 mutant cell line (AID 743014); also: nearly all actives have a fitted effect of over 55% in size; also: potency is read from the fitted curve at half-maximal effect
[4] = qHTS assay for identifying genotoxic compounds that show differential cytotoxicity against isogenic chicken DT40 cell lines with known DNA damage response pathways - Rad54/Ku70 mutant cell line (AID 743015); also: nearly all actives have a fitted effect of over 60% in size; also: potency is read from the fitted curve at half-maximal effect
[5] = qHTS assay to identify small molecule antagonists of the androgen receptor (AR) signaling pathway - cell viability counter screen (AID 743033; also: nearly all actives have a fitted effect of over 45% in size; also: potency is read from the fitted curve at half-maximal effect)
[6] = qHTS assay to identify small molecule antagonists of the androgen receptor (AR) signaling pathway using the MDA cell line - cell viability counter screen (AID 743041; also: nearly all actives have a fitted effect of over 45% in size; also: potency is read from the fitted curve at half-maximal effect)
In short: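 MDA-kb2 AR-luc human breast carcinoma cells (MMTV-luciferase, AR/GR responsive) were treated with compounds plus R1881 agonist for 16 h at 37 °C. Viability was read as CellTiter-Fluor fluorescence in the same wells as the reporter assay.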

[7] = qHTS assay to identify small molecule antagonists of the thyroid receptor (TR) signaling pathway - cell viability counter screen (AID 743064); also: nearly all actives have a fitted effect of over 50% in size; also: potency is read from the fitted curve at half-maximal effect
In short: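 Counter screen for cytotoxicity: compound plus T3 (1 nM final) on GH3.TRE-Luc cells, 23.5 h at 37 °C, then fluorescence viability readout with CellTiter-Fluor.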

[8] = qHTS assay to identify small molecule antagonists of the thyroid receptor (TR) signaling pathway (AID 743065); also: nearly all actives have a fitted effect of over 55% in size; also: potency is read from the fitted curve at half-maximal effect
In short: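 GH3.TRE-Luc rat pituitary cells carrying two TR response elements driving luciferase were plated for 4 h, given compound plus 1 nM T3 (final), and incubated 23.5 h at 37 C. ONE-Glo luminescence measured reporter inhibition; CellTiter-Fluor fluorescence tracked cytotoxicity.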

[9] = system: thyroid hormone receptor (rat, GH3 cells); test: qHTS assay to identify small molecule agonists of the thyroid receptor (TR) signaling pathway (AID 743066; calls by dose curve; also: potency is read from the fitted curve at half-maximal effect)
[10] = qHTS assay to identify small molecule antagonists of the estrogen receptor alpha (ER-alpha) signaling pathway - cell viability counter screen (AID 743074; calls by dose curve; also: nearly all actives have a fitted effect of over 45% in size; also: potency is read from the fitted curve at half-maximal effect)
[11] = target: Estrogen receptor (Homo sapiens) (UniProt P03372); test: qHTS assay to identify small molecule agonists of the estrogen receptor alpha (ER-alpha) signaling pathway (AID 743075; calls by dose curve; also: potency is read from the fitted curve at half-maximal effect)
Chain of Estrogen receptor (Homo sapiens) (P03372 whole entry, looked up): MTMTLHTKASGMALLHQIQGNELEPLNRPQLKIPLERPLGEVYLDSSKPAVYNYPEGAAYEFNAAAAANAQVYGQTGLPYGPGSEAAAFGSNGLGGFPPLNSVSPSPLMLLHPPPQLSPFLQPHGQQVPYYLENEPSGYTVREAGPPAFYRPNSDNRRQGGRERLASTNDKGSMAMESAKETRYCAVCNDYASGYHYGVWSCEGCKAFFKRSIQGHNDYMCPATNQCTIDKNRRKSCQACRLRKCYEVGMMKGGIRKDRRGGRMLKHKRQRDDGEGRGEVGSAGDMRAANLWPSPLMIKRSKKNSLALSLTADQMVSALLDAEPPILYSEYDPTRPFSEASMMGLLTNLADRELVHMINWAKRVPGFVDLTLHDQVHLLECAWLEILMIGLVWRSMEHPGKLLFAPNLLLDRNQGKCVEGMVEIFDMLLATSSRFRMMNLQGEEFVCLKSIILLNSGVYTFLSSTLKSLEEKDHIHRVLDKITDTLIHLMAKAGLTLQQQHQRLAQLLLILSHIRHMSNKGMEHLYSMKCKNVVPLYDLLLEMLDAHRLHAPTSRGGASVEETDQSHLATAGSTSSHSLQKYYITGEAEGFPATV

[12] = target: Estrogen receptor (Homo sapiens) (UniProt P03372); test: qHTS assay to identify small molecule agonists of the estrogen receptor alpha (ER-alpha) signaling pathway using the BG1 cell line (AID 743079); also: nearly all actives have a fitted effect of over 20% in size; also: potency is read from the fitted curve at half-maximal effect
[13] = qHTS assay to identify small molecule antagonists of the estrogen receptor alpha (ER-alpha) signaling pathway using the BG1 cell line (AID 743080; calls by dose curve;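 also: BG1 cells stimulated with 17beta-estradiol alongside compound; nearly all actives have a fitted effect of over 25% in size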; also: potency is read from the fitted curve at half-maximal effect)
In short: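 Endogenous full-length ER-alpha in BG1-Luc-4E2 cells drives a stably integrated 4×ERE luciferase gene; compounds were tested against 17beta-estradiol over 21.5 h, with luminescence and multiplexed viability fluorescence recorded.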

[14] = qHTS assay to identify small molecule antagonists of the estrogen receptor alpha (ER-alpha) signaling pathway using the BG1 cell line - cell viability counter screen (AID 743081);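 also: compound given together with 17beta-estradiol as the ER stimulus; series mostly up to about 70 µM; nearly all actives have a fitted effect of over 45% in size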
[15] = target: Androgen receptor (Homo sapiens) (UniProt P10275); test: qHTS assay to identify small molecule antagonists of the androgen receptor (AR) signaling pathway (AID 743035; active = well fitted inhibition curve with a large enough effect in the signal ratio in the repeat runs, not every such curve was filed as active; inconclusive = weak or mixed curves, or effect the other way; inactive = no such curve, though single readings can be large or run the other way; the % refers to the signal ratio)
Chain of Androgen receptor (Homo sapiens) (P10275 whole entry, looked up): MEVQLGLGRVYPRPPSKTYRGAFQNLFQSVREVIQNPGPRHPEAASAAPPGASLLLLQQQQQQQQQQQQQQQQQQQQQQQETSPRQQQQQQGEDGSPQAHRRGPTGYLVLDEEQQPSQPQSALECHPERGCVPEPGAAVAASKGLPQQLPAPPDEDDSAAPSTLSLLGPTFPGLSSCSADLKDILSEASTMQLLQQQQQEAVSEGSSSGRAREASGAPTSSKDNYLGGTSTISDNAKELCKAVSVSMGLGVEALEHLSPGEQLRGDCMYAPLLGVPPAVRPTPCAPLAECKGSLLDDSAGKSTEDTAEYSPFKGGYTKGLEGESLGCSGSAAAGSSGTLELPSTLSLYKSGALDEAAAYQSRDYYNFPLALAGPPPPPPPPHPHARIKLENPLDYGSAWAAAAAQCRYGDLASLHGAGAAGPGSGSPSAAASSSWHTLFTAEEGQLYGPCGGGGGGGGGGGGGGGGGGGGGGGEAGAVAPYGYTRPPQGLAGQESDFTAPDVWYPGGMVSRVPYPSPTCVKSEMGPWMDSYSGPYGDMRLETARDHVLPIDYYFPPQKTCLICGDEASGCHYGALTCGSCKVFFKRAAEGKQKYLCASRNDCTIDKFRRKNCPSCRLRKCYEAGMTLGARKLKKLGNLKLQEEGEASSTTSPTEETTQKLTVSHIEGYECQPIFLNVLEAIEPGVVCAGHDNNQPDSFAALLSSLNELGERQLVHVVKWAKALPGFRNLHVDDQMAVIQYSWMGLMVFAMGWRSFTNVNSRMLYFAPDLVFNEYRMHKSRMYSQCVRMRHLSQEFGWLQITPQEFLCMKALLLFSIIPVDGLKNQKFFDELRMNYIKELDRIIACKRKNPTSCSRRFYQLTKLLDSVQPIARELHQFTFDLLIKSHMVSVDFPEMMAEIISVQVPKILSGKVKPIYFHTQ
In short: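 Using qHTS, AR-UAS-bla GripTite HEK293 cells received compound, then R1881, and were cultured 16 h at 37C/5% CO2 before a 2 h room-temperature LiveBLAzer B/G FRET substrate step and fluorescence measurement.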

[16] = target: Androgen receptor (Homo sapiens) (UniProt P10275); test: qHTS assay to identify small molecule agonists of the androgen receptor (AR) signaling pathway (AID 743036; active = well fitted activation curve with a large enough effect in the signal ratio in the repeat runs, with a control signal flat, not every such curve was filed as active; inconclusive = weak or mixed curves, or effect the other way; inactive = no such curve, though single readings can be large or run the other way; the % refers to the signal ratio; also: potency is read from the fitted curve at half-maximal effect)
In short: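 In this Tox21 qHTS, 2,000 HEK293 AR-bla cells per well were incubated with compounds for 16 h at 37C and 5% CO2. Fluorescence intensity was recorded 2 h after adding LiveBLAzer B/G FRET substrate at room temperature.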

[17] = target: Androgen receptor (Homo sapiens) (UniProt P10275); test: qHTS assay to identify small molecule agonists of the androgen receptor (AR) signaling pathway using the MDA cell line (AID 743040; also: nearly all actives have a fitted effect of over 20% in size)
In short: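 MDA-kb2 breast carcinoma cells stably carrying an MMTV-driven luciferase reporter (AR- and GR-responsive) were seeded and held 5 h at 37C, 0% CO2, then exposed to compounds in DMSO for 16 h. Luminescence was read 30 min after ONE-Glo addition.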

[18] = target: Androgen receptor (Homo sapiens) (UniProt P10275); test: qHTS assay to identify small molecule antagonists of the androgen receptor (AR) signaling pathway using the MDA cell line (AID 743042; also: nearly all actives have a fitted effect of over 55% in size; also: potency is read from the fitted curve at half-maximal effect)
In short: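 MDA-kb2 cells (human breast carcinoma, stably carrying an MMTV-luciferase reporter responsive to AR and GR) were plated at 3,000 cells/well and preincubated 5 hr at 37C, then given compound plus R1881 agonist for 16 h. ONE-Glo luminescence was read.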

[19] = target: Estrogen receptor (Homo sapiens) (UniProt P03372); test: qHTS assay to identify small molecule antagonists of the estrogen receptor alpha (ER-alpha) signaling pathway (AID 743069; active = well fitted curve in the direction sought with a large enough effect in the signal ratio in the repeat runs, not every such curve was filed as active; inconclusive = weak or mixed curves, or effect the other way; inactive = no such curve, though single readings can be large or run the other way; the % refers to the signal ratio)
In short: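 HEK293 cells stably carrying an ER-alpha-UAS-bla beta-lactamase reporter were pre-cultured overnight in 2% charcoal-stripped FBS medium. Test compounds in DMSO were added together with 17beta-estradiol for 18 hr at 37C. Read-out was fluorescence after 2 hr with LiveBLAzer B/G FRET substrate at room temperature.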

Aromatase (Homo sapiens) = Aromatase (Homo sapiens) (UniProt P11511); test: qHTS assay to identify aromatase inhibitors (AID 743083); also: nearly all actives have a fitted effect of over 55% in size; also: potency is read from the fitted curve at half-maximal effect
Chain of Aromatase (Homo sapiens) (P11511 whole entry, looked up): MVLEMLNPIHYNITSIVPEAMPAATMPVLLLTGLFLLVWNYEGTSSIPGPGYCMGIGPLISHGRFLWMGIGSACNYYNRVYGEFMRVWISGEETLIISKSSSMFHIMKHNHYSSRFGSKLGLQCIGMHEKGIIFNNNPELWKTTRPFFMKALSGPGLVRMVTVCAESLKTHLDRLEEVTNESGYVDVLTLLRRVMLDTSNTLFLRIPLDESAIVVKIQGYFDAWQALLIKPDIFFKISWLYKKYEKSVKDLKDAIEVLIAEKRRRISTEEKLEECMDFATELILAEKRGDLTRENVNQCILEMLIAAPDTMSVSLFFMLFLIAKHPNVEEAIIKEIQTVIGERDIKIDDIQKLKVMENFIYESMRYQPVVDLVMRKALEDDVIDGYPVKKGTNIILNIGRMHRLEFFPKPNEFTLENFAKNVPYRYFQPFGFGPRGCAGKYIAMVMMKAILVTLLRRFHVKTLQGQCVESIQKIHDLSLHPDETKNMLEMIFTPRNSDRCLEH

Measured: Potency

CC(C)(C)c1cc(C(C)(C)C)c(O)c(C(C)(C)C)c1
active: [7] 27.3 µM | [8] 27.3 µM | [9] 9.69 µM
inactive: [1] | [2] | [3] | [4] | [5] | [6] | [10] | [11] | [12] | [13] | [14]

OCC(CO)N[C@H]1C[C@](O)(CO)[C@@H](O)[C@H](O)[C@H]1O
inactive: [1] | [2] | [3] | [4] | [5] | [15] | [16] | [17] | [6] | [18] | [7] | [8] | [9] | [19] | [10] | [11] | [12] | [13] | [14] | Aromatase (Homo sapiens)

O=C(OCc1ccccc1)c1ccc(O)cc1
inactive: [1] | [2] | [3] | [5] | [6] | [7] | [8] | [9] | [19] | [10] | [14] | Aromatase (Homo sapiens)
active: [4] 61.1 µM | [11] 54.9 µM [inconclusive] | [12] 10.6 µM and 12.2 µM

CO[Si](OC)(OC)c1ccccc1
inactive: [1] | [2] | [3] | [4] | [5] | [6] | [7] | [8] | [9] | [19] | [10] | [11] | [12] | [13] | [14] | Aromatase (Homo sapiens)

CCN1CCCC1CNC(=O)c1cc(S(=O)(=O)CC)c(N)cc1OC (configuration not stated)
inactive: [1] | [2] | [3] | [4] | [5] | [6] | [7] | [8] | [9] | [19] | [11] | [12] | [13] | Aromatase (Homo sapiens)

COc1cc(C(=S)N2CCOCC2)ccc1O
inactive: [1] | [2] | [3] | [4] | [5] | [17] | [6] | [18] | [7] | [8] | [9] | [10] | [11] | [12] | [13] | [14] | Aromatase (Homo sapiens)

Nc1nc2ccccc2[nH]1
inactive: [1] | [2] | [3] | [4] | [5] | [6] | [7] | [8] | [9] | [19] | [10] | [11] | [12] | [13] | [14] | Aromatase (Homo sapiens)

CCc1ccc(C(c2ccc(CC)cc2)C(Cl)Cl)cc1
inactive: [1] | [2] | [3] | [4] | [5] | [16] | [17] | [6] | [18] | [7] | [8] | [9] | [19] | [11] | [13] | [14] | Aromatase (Homo sapiens)

O=Cc1ccc(Cl)cc1
inactive: [1] | [2] | [3] | [4] | [5] | [15] | [6] | [18] | [8] | [9] | [10] | [14] | Aromatase (Homo sapiens)
active: [16] 19.4 µM

Oc1ccc(Cl)cc1Cc1cc(Cl)ccc1O
active: [1] 39.6 µM and 34.7 µM | [2] 23.7 µM and 39.3 µM and 21.7 µM | [3] 16.8 µM and 31.2 µM and 10.9 µM | [4] 16.8 µM and 31.2 µM and 12.2 µM | [5] 19.8 µM and 11 µM | [18] 27.8 µM and 38.6 µM | [7] 18.8 µM and 15.6 µM and 27.3 µM | [8] 7.5 µM and 3.12 µM and 5.45 µM | [10] 49.9 µM and 38.9 µM | [13] 33.5 µM | Aromatase (Homo sapiens) 29.8 µM and 30.6 µM
inactive: [16] | [17] | [6] | [9] | [19] | [11] | [14]

O=Nc1ccc(Nc2ccccc2)cc1
active: [2] 3.88 µM and 3.06 µM | [3] 1.23 µM and 1.72 µM | [4] 3.08 µM and 2.17 µM | [5] 17.5 µM and 30.9 µM | [6] 61.4 µM | [18] 54.8 µM | [7] 5.48 µM and 6.86 µM | [8] 4.35 µM and 5.45 µM | [11] 12.4 µM [inconclusive] and 55 µM [activator] | [12] 68.6 µM
inactive: [1] | [17] | [9] | [14]

c1ccc2n[nH]nc2c1
inactive: [1] | [2] | [4] | [5] | [6] | [7] | [8] | [9] | [10] | [14] | Aromatase (Homo sapiens)
inactive and 61.1 µM (active): [3]
